# Assay results reported in PubChem BioAssay (Tox21).
# Unmarked numbers belong to inactive results. Calls follow the shape of the full dose curve.
# Biological target: Gonadotropin-releasing hormone receptor (Homo sapiens) (UniProt P30968)
# Assay: Human gonadotropin-releasing hormone receptor (GnRHR) small molecule agonists, calcium flux assay in GnRHR-HEK293 cells (AID 1920063); also: nearly all actives have a fitted effect of over 35% in size
# Conditions: calcium flux fluorescence, agonist mode; series mostly up to 57.6 µM; activity change: at the top concentration
# Text: National Center for Advancing Translational Sciences [NCATS]
# Division of Preclinical Innovation [DPI]
# U.S. Environmental Protection Agency [EPA]
# National Institutes of Environmental Health Sciences [NIEHS]
# National Toxicology Program [NTP]
# U.S. Food and Drug Administration [FDA]
# Gonadotropin-releasing hormone receptor (GnRHR) is a G-protein-coupled receptor (GPCR) and acts (through phospholipase C) to increase intracellular inositol trisphosphate and then release intracellular calcium stores. Cell-based GnRHR-Hek293 calcium influx assay is using HEK293 cells that have been genetically engineered to express the human GnRHR, which activity can be measured by calcium signaling. A compound/drug can activate (agonist) GnRHR that can be monitored by levels of intracellular calcium.
# GnRHR-HEK293 cells developed by Codex Corp contain human GnRHR reporter gene, which was stably integrated into HEK 293 cells. The compound activation can be detected by fluorescence intensity via calcium flux assay. This cell line has been used to screen the Tox21 10K compound library to identify GnRHR agonists.
# GnRHR-Hek293 cells were dispensed at 1500cells/4uL/well in 1536-well black wall/clear bottom plates using a multidrop dispenser. After the assay plates were incubated at a 37 C/5% CO2 incubator for 18 hours, 4 uL of Calcium Dye Solution was added to each well. The plates were incubated at 37 C for 1 hour. For agonist mode, 23 nL of compounds dissolved in DMSO, positive controls or DMSO only was transferred to the assay plate by a pin tool station. The fluorescence intensity in the plates was measured using FDSS 7000EX kinetic plate reader with a filter set of Ex/Em=480/540 for 3 min at 1 sec intervals. Each test compound was measured at 15 concentrations and in triplicates.
# % is scaled to controls: 0 for no effect and ±100 for the full control effect.
# Gonadotropin-releasing hormone receptor (Homo sapiens), sequence (P30968 whole entry, looked up): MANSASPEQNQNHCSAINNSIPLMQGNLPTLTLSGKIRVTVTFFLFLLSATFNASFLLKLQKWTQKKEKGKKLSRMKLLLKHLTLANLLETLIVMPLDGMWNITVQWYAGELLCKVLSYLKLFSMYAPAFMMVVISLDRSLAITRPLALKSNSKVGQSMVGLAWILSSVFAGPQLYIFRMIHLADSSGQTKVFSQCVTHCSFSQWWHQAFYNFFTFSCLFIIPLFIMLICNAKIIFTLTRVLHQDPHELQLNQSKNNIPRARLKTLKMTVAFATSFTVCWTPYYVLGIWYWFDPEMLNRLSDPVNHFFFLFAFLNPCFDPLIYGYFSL
row,Structure (SMILES),activity change
1,Nc1c2c(nc3ccccc13)CCCC2O (stereo not given),"0.874% [at 26.4 µM, active compounds read high]"
2,OC1(c2ccc(Cl)c(C(F)(F)F)c2)CCN(CCCC(c2ccc(F)cc2)c2ccc(F)cc2)CC1,"3.73% [at 26.4 µM, active compounds read high]"
3,OCCC(O)CO (stereo not given),0.0393%
4,CC(C)(C)N,-1.47%
5,CCOC(=O)c1ncn2c1CN(C)C(=O)c1cc(F)ccc1-2,"-0.0214% [at 26.4 µM, active compounds read high]"
6,O=C1C(CCS(=O)c2ccccc2)C(=O)N(c2ccccc2)N1c1ccccc1 (stereo not given),"-0.996% [at 26.4 µM, active compounds read high]"
7,CCOC(=O)COc1ccc(C)cc1,-2.03%
8,Cc1c(C)c([N+](=O)[O-])c(C(C)(C)C)c([N+](=O)[O-])c1C,-0.442%
9,CC(C)C[C@H](NC(=O)[C@H](CCc1ccccc1)NC(=O)CN1CCOCC1)C(=O)N[C@@H](Cc1ccccc1)C(=O)N[C@@H](CC(C)C)C(=O)[C@@]1(C)CO1,"1.83% [at 26.4 µM, active compounds read high]"
10,Cc1ccc(Cl)c(OCC(O)CNC(C)(C)C)c1 (stereo not given),"0.0779% [at 26.4 µM, active compounds read high]"
11,C/C=C(\C)C=O,-0.222%
12,CC(C)(C)NCC(O)COc1cccc2c1CCC(=O)N2 (stereo not given),"-1.01% [at 26.4 µM, active compounds read high]"
13,C=C(C)C(=O)OCC(C)(C)COC(=O)C(=C)C,-0.0688%
14,CCO[Si](CCCCl)(OCC)OCC,-0.52%
15,CCCCCC(C)N (stereo not given),"-1.45% [at 26.4 µM, active compounds read high]"
16,CN1CCCCC1CCN1c2ccccc2Sc2ccc(S(C)=O)cc21 (stereo not given),"1.44% [at 26.4 µM, active compounds read high]"
17,CC(C)=CCC/C(C)=C/COC=O,-0.808%
18,CCCCCOc1ccc(C2SC(=O)NC2=O)cc1OCC (stereo not given),"3.33% [at 26.4 µM, active compounds read high]"
19,Cc1c[nH]c2ccccc12,"-0.684% [at 26.4 µM, active compounds read high]"
20,Oc1ccc(Cl)c2cccnc12,"-0.212% [at 26.4 µM, active compounds read high]"

row,Structure (SMILES),activity change
1,O=C(NCCO[N+](=O)[O-])c1cccnc1,"-0.0756% [at 26.4 µM, active compounds read high]"
2,CCN(CCO)CCCC(C)Nc1ccnc2cc(Cl)ccc12 (stereo not given),"-0.334% [at 5.22 µM, active compounds read high]"
3,CC(Cl)C(Cl)Cl (stereo not given),-0.582%
4,CC(=O)Nc1ccccc1C,-2.13%
5,CCCCCCCCCCOCC(O)CN (stereo not given),"7.16% [at 26.4 µM, active compounds read high]"
6,CCCCCCC1CCCC(=O)O1 (stereo not given),-1.07%
7,CN(C)CCOCCN(C)CCO,-0.0644%
8,CCCCCCCCCCCCCCC1CO1 (stereo not given),-0.0794%
9,Cc1ccc(S)cc1,-0.115%
10,Cc1ccc(/C=N/n2c(-c3ccccc3)csc2=S)cc1,"-1.67% [at 26.4 µM, active compounds read high]"
11,CN1CCOC(c2ccccc2)c2ccccc2C1 (stereo not given),"-0.249% [at 26.4 µM, active compounds read high]"
12,CCOC(=O)Nc1ccc(NCc2ccc(F)cc2)nc1N,"5.78% [at 26.4 µM, active compounds read high]"
13,COC(=O)[C@@H]1[C@H]2C[C@H]3c4[nH]c5ccccc5c4CCN3C[C@@H]2CC[C@@H]1O,"-0.0079% [at 26.4 µM, active compounds read high]"
14,Nc1ccc(S(=O)(=O)O)cc1,-0.0202%
15,Cc1ccccc1C(=O)Nc1ccc(C(=O)N2CCCC(N(C)C)c3ccccc32)cc1 (stereo not given),"-0.338% [at 26.4 µM, active compounds read high]"
16,CCC(=O)c1cccc(Cl)c1,-0.331%
17,CCCCOc1cc(C(=O)NCCN(CC)CC)c2ccccc2n1,"-0.0122% [at 26.4 µM, active compounds read high]"
18,COc1cc2nc(N3CCN(C(=O)C4CCCO4)CC3)nc(N)c2cc1OC (stereo not given),"0.46% [at 26.4 µM, active compounds read high]"
19,C=CC(C)(O)CCCC(C)CCCC(C)CCCC(C)C (stereo not given),-1.32%
20,CC(C)(C#N)Nc1nc(Cl)nc(NC2CC2)n1,-0.788%
